The record followed here is paper PMC4336329 (PLoS ONE, 2015).

In all, about 310,000 compounds went through this assay and about 14,000 (4.5%) showed an effect of 50% or more. Effects have a minus sign here. The full list was thinned out, with strong results kept by preference.
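Note: peak tail current of the secondary pulse compared with the same well before compound.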

Chain of human ether-à-go-go-related gene (hERG) potassium channel (Q12809 whole entry, looked up): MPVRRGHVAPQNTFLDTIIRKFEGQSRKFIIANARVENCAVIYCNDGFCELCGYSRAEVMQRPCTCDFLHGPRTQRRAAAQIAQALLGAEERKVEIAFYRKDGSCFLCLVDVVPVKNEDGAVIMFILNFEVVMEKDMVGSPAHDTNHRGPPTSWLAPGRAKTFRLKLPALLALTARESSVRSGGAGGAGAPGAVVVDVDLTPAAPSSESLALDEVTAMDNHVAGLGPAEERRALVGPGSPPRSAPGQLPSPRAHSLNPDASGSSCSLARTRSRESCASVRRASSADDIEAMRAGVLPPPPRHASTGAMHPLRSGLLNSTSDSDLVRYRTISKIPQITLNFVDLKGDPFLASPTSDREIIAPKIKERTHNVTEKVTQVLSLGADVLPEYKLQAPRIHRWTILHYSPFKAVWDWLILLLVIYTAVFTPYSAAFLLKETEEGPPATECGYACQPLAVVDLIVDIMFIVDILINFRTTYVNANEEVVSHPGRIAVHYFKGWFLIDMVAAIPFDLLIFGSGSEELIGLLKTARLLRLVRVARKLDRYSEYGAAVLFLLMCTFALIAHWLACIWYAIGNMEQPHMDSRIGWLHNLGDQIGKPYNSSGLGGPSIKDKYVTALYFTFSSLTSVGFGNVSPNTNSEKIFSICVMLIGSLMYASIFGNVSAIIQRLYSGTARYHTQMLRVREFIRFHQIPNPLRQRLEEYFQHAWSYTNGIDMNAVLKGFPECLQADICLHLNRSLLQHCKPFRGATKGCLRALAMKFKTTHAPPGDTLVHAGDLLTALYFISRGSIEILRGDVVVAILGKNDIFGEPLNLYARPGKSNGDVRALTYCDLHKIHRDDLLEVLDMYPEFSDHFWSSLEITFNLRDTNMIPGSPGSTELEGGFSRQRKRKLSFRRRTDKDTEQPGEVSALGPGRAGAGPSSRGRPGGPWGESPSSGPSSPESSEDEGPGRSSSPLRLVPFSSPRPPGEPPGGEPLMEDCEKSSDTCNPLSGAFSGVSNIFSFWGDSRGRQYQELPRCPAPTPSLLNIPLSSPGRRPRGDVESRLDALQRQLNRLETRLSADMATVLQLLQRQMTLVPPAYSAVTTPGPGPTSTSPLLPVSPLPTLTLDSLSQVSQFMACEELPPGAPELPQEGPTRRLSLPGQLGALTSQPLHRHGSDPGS

The experiment addresses human ether-à-go-go-related gene (hERG) potassium channel (human, UniProt Q12809). Description: primary screen, population patch clamp on CHO cells stably expressing hERG; higher = less effect of the substance.
For the compound `Cn1c(=O)c2c(ncn2CC(O)CNc2ccc(F)cc2)n(C)c1=O` (stereo not drawn), the “hERG current change (%, negative = inhibition) at 10uM” value is given as 1.35%.

`CCOc1ccccc1OCCCC(=O)NNC(=O)c1nn(C)c(=O)c2ccccc12`: the “hERG current change (%, negative = inhibition) at 10uM” value amounted to -20.3%. For the compound `Cc1ccc2nc(/C(C#N)=C/c3ccc(O)c(O)c3)[nH]c2c1`, the “hERG current change (%, negative = inhibition) at 10uM” value is 7.82%. As for `O=C(CSc1nc2c(c(=O)n1-c1ccccc1)SCC2)N1CCN(c2ccccc2)CC1`, the figure is -76.5%; as for `CN(Cc1nc2ccccc2s1)C(=O)c1ccc(F)cc1`, -61%. `CN1CCNC(=O)C1CC(=O)N1CC=C(c2ccc(F)cc2)CC1` (stereo not drawn): the “hERG current change (%, negative = inhibition) at 10uM” value is given as -3.88%.

For `COc1cccc(NC(=O)CCCOc2cc(=O)n(C)c3ccccc23)c1`, the “hERG current change (%, negative = inhibition) at 10uM” value was 12.6%. The same measure for `Cc1cc(NC(=O)CCN2C(=O)C3C4C=CC(C4)C3C2=O)c2ccccc2n1` (stereo not drawn): 7.51%; for `O=C(COc1ccc([N+](=O)[O-])cc1)N(Cc1ccccc1)Cc1ccccc1`: -41.5%; for `CC(C)CN(CCCNC(=O)CN1C(=O)COc2ccc(S(=O)(=O)N3CCCC3)cc21)CC(C)C`: -5.33%. As for `O=c1oc(Nc2ccc(F)cc2)nc2ccccc12`, the figure is 6.68%. With `Cc1ccc2nc(C(O)C(O)c3nc4ccc(C)cc4[nH]3)[nH]c2c1` (stereo not drawn), the “hERG current change (%, negative = inhibition) at 10uM” value is listed as -6.37%.

In the case of `CCCn1c2c(c(=N)c3c1CCC3)CCCC2.I`, the “hERG current change (%, negative = inhibition) at 10uM” value was found to be 6.05%. As to `S=C1NCCc2ccccc2C1c1ccccc1` (stereo not drawn), the “hERG current change (%, negative = inhibition) at 10uM” value was -14.5%. With `O=C(Oc1c(-c2ccccc2)c(=O)n2c3c(cccc13)CC2)c1ccccc1`, the “hERG current change (%, negative = inhibition) at 10uM” value is on record as -9.09%. As for `Cc1c(OC(=O)c2ccc([N+](=O)[O-])cc2)c2c(c[n+]1C)COC(C)(C)OC2.[I-]`, the figure is 9.15%; as for `Cc1cc(C)n(CCn2nc(C)cc2C)n1`, 4.43%; as for `CS(=O)(=O)Nc1cccc(C2=NN(C(=O)c3ccco3)C(c3cccs3)C2)c1` (stereo not drawn), -59%. The same measure for `COc1cccc(-n2cc(C(=O)NCCCOC(C)C)c3ccccc3c2=O)c1`: -6.95%. As for `COc1ccc(C2CC(=O)C(C=NCCN3CCN(C(=S)Nc4ccccc4)CC3)=C(O)C2)cc1` (stereo not drawn), the figure is -32.8%; as for `O=C(NCc1cccnc1)C(=O)NCC1CCCO1` (stereo not drawn), 21.5%; as for `CN(C)S(=O)(=O)N1CCN(CC(O)COc2ccc(-c3ccccc3)cc2)CC1` (stereo not drawn), -27.3%. On to `Cc1ccc(-n2nc3c(=O)n(CCCC(=O)NCc4ccc(Cl)cc4)nc(C)c3c2C)cc1`, for which the “hERG current change (%, negative = inhibition) at 10uM” value was 4.82%. As for `COc1cccc2c(=O)cc(C)n(CC(=O)Nc3ccc(Br)cc3)c12`, the figure is 12.8%. As for `CCOC(=O)c1ccc(S(=O)(=O)NCCN(CC)CC)cc1.Cl`, the figure is 11.4%.

On to `Cc1cc(Nc2c(C#N)c(N)nn2C)ccc1F`, for which the “hERG current change (%, negative = inhibition) at 10uM” value came out at 6.99%. Regarding `CCN(C(=O)COC(=O)c1ccc(OC)c(S(=O)(=O)N(C)Cc2ccccc2)c1)C1CCS(=O)(=O)C1` (stereo not drawn), the “hERG current change (%, negative = inhibition) at 10uM” value is listed as -30.9%. As for `O=C(C1CCC1)N1CCN(c2ccnc3cc(Cl)ccc23)CC1`, the “hERG current change (%, negative = inhibition) at 10uM” value was -71.4%. `C/C=C/c1ccc(OCCCCN(C)Cc2ccccc2)c(OC)c1.O=C(O)C(=O)O`: the “hERG current change (%, negative = inhibition) at 10uM” value is -79.4%. In the case of `CC(/C=C/C=C/c1ccccc1)=N/NC(=O)c1ccc2c(c1)OCCO2`, the “hERG current change (%, negative = inhibition) at 10uM” value is on record as 7.79%. The same measure for `COc1ccc(-c2ccc(SCc3cccnc3)nn2)cc1OC`: 29%.

As to `CCn1c(SCC(=O)Nc2ccc(C(C)=O)cc2)nc2nc3c(cc2c1=O)COC(C)(C)C3`, the “hERG current change (%, negative = inhibition) at 10uM” value is given as 13.8%. The same measure for `COc1cc(NC(=O)CN2C(=O)NC3(CCOc4ccccc43)C2=O)cc(OC)c1` (stereo not drawn): -3.2%; for `CSCc1ccc(C(=O)NC(C)c2ccc(-n3ccnc3)cc2)cc1` (stereo not drawn): -56%.

As to `Br.CN1CCN(CC(=O)c2cc(C(C)(C)C)c(O)c(C(C)(C)C)c2)CC1`, the “hERG current change (%, negative = inhibition) at 10uM” value is listed as -13.3%. In the case of `Cc1ccc(NC(=O)c2cc(-c3ccccc3)n[nH]2)cc1`, the “hERG current change (%, negative = inhibition) at 10uM” value turned out to be 18.3%. The same measure for `O=c1c2ccccc2ncn1-c1ccc([N+](=O)[O-])c(C(F)(F)F)c1`: -3.74%; for `O=C(CCC(=O)N1CCN(c2ccc(F)cc2)CC1)c1ccc(F)cc1`: -69.4%; for `O=C(NC(=O)N1CCCCC1)c1ccc(Cl)cc1`: 15.7%. For the compound `CCOc1cc(N2CCOCC2)c(OCC)cc1NC(=O)CSc1n[nH]c(N)n1`, the “hERG current change (%, negative = inhibition) at 10uM” value is reported as 38.2%. The same measure for `O=C(CN1C(=O)c2ccccc2C1=O)Nc1cc(C(=O)O)cc(C(=O)O)c1`: 7.72%; for `CC(C)(C)NC(=O)COC(=O)c1cc(S(=O)(=O)N2CCCCC2)ccc1N1CCOCC1`: -6.23%; for `N#Cc1nc(COc2cccc(Cl)c2)oc1NCc1ccco1`: -16.8%. Take `Cc1ccc(NS(=O)(=O)c2ccc3c(c2)n(C)c(=O)n3C)cc1C`: the “hERG current change (%, negative = inhibition) at 10uM” value is 14.2%. Regarding `CCC(=O)N1CCN(c2nc3ccc(Br)cc3s2)CC1`, the “hERG current change (%, negative = inhibition) at 10uM” value worked out at -44.2%. As for `CCc1ccccc1OCCCCN1CCCCC1.O=C(O)C(=O)O`, the figure is -30%; as for `Cc1ccc(CN(Cc2ccccn2)C(=O)Nc2c(F)cccc2F)cc1`, -0.968%; as for `O=C(Nc1ncc(C(F)(F)F)cc1Cl)C1COc2ccccc2O1` (stereo not drawn), -3.76%. As for `CCOC(=O)Nc1sc(C)c(C)c1C(N)=O`, the figure is 9.44%. As for `Cc1ccc(C(=O)c2ccc(N3CCN(C)CC3)c([N+](=O)[O-])c2)cc1`, the “hERG current change (%, negative = inhibition) at 10uM” value was -68.8%. For `O=C(c1ccc(OC2CCN(C/C=C/c3ccc(F)cc3)CC2)cc1)N1CCCCC1`, the “hERG current change (%, negative = inhibition) at 10uM” value is reported as -64.9%.

With `COCC(=O)N(CCc1ccc(OC)c(OC)c1)Cc1nc2ccccc2c(=O)[nH]1`, the “hERG current change (%, negative = inhibition) at 10uM” value is listed as -8.28%.

Take `Cn1c(N)c(C(=O)NCc2ccccc2Cl)sc1=S`: the “hERG current change (%, negative = inhibition) at 10uM” value is on record as 18%. For `CCN(Cc1ccccc1)C(=O)C1CCN(C/C(C)=C/c2ccccc2)CC1.O=C(O)C(=O)O`, the “hERG current change (%, negative = inhibition) at 10uM” value was -70.4%. In the case of `CC(=O)c1c(C)nn(CC(=O)NC2CCCN(Cc3ccc(CC(C)C)cc3)C2)c1C` (stereo not drawn), the “hERG current change (%, negative = inhibition) at 10uM” value is listed as -73.4%.

On to `CCn1c(CCNC(=O)c2ccc(C)cc2)nnc1SCc1ccc(Cl)c(Cl)c1`, for which the “hERG current change (%, negative = inhibition) at 10uM” value was -45.7%. In the case of `CC1CCCN(CCCNC(=O)c2coc3nc4ccccc4nc23)C1` (stereo not drawn), the “hERG current change (%, negative = inhibition) at 10uM” value was -5.67%.
